From PubChem BioAssay (NCATS)
Where “and” joins values, the source holds several entries; their conditions need not be identical. Equal values may be shown once. Results filed as inconclusive are left out. Values without a mark were called inactive. Calls of active or inactive are those of the source. Calls follow the shape of the dose curve; as a rule, active = well fitted curve in the direction sought with a large enough effect; inconclusive = small, poorly fitted or top-dose-only effect, or another doubt; inactive = no such curve, though single readings can be large; an effect the other way counts as inactive or inconclusive.

What was measured:
[1] = biological target: Cellular tumor antigen p53 (Homo sapiens) (UniProt P04637); assay: Primary qHTS for small molecule compounds that upregulate eGFP-tagged delta133p53alpha (in N-terminal) cells. (AID 2060322); conditions: NCI-H358 eGFP-delta133p53alpha fluorescence, 24 h; activation: stronger effect = higher value; also: nearly all actives have a fitted effect of over 75% in size; also: potency is read from the fitted curve at half-maximal effect;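 as to activation: cells pre-induced with doxycycline then dosed without doxycycline; series mostly up to about 56 µM; 0% = DMSO vehicle and 100% = reference activator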
Cellular tumor antigen p53 (Homo sapiens), sequence (P04637 whole entry, looked up): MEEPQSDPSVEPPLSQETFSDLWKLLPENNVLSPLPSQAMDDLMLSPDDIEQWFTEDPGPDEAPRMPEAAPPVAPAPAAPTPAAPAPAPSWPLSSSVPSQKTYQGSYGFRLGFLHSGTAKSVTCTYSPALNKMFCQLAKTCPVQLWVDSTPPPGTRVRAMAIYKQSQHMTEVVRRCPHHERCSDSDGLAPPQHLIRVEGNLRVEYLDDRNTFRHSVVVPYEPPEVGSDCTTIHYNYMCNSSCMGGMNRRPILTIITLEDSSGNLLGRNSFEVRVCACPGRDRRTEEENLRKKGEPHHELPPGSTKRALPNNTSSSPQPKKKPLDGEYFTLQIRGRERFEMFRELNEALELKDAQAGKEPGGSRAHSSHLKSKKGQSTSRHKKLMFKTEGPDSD
Procedure, shortened: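 NCI-H358 cells pre-induced 24 h with 10 ng/ml doxycycline for eGFP-delta133p53alpha, plated dox-free and exposed 24 h at 37C to titrated compounds. Fixed, Hoechst-stained; gated GFP peak intensity by laser scanning cytometry, normalized to DMSO (0%) and 57.5 uM 5-azacytidine (100%).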

[2] = biological target: Aldehyde dehydrogenase, mitochondrial (Homo sapiens) (UniProt P05091); assay: qHTS for Inhibitors of the Aldehyde Dehydrogenase Family (ALDH2) Primary screen (AID 2061308);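 also: plate controls were vehicle for no effect and reference inhibitor for full effect; nearly all actives have a fitted effect of over 55% in size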
[3] = biological target: Retinaldehyde dehydrogenase 3 (Homo sapiens) (UniProt P47895); assay: qHTS for Inhibitors of the Aldehyde Dehydrogenase Family (ALDH1A3) Primary screen (AID 2061315);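 also: plate controls were DMSO vehicle for no effect and reference inhibitor for full effect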
[4] = BET inhibitor-based combinations targeting novel dependencies in MECOM-rearranged (r) AML: SET-2 cell line (AID 2202231); conditions: SET-2 AML cells viability, CellTiter-Glo luminescence, 48 h; viability: stronger effect = lower value, concentration not given here; also: nearly all actives have a fitted effect of over 35% in size; also: potency is read from the fitted curve at half-maximal effect;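 as to viability: plate controls were DMSO treated cells for no effect and wells without cells for full effect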
Procedure, shortened: (§1)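 Readout: CellTiter-Glo luminescence. Exposure: 48 h, 11 concentrations, 500 cells/well. Metric: AUC and within-line Z-AUC after DMSO/empty-well normalization.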

[5] = BET inhibitor-based combinations targeting novel dependencies in MECOM-rearranged (r) AML: OCI-AML3 cell line (AID 2202232); conditions: Potency: OCI-AML3 viability; also: nearly all actives have a fitted effect of over 35% in size; also: potency is read from the fitted curve at half-maximal effect
Procedure, shortened: as §1

[6] = BET inhibitor-based combinations targeting novel dependencies in MECOM-rearranged (r) AML: MV-4-11 cell line (AID 2202233); also: nearly all actives have a fitted effect of over 45% in size; also: potency is read from the fitted curve at half-maximal effect
Procedure, shortened: (§2)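 Seeding density was 500 cells/well, and drug exposure lasted 48 hr under standard culture conditions. Read-out used CellTiter-Glo reagent with a 15 min room-temperature incubation before luminescence measurement; AUC and Z-AUC summarize the normalized responses.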

[7] = BET inhibitor-based combinations targeting novel dependencies in MECOM-rearranged (r) AML: HNT-34 cell line (AID 2202234); also: nearly all actives have a fitted effect of over 35% in size; also: potency is read from the fitted curve at half-maximal effect
Procedure, shortened: as §2

[8] = BET inhibitor-based combinations targeting novel dependencies in MECOM-rearranged (r) AML: UCSD-AML1 cell line (AID 2202235); also: nearly all actives have a fitted effect of over 40% in size; also: potency is read from the fitted curve at half-maximal effect
Procedure, shortened: as §2

[9] = BET inhibitor-based combinations targeting novel dependencies in MECOM-rearranged (r) AML: AML-191 cell line (AID 2202236; also: nearly all actives have a fitted effect of over 35% in size; also: potency is read from the fitted curve at half-maximal effect)
Procedure, shortened: as §1

[10] = BET inhibitor-based combinations targeting novel dependencies in MECOM-rearranged (r) AML: AML-194 cell line (AID 2202237; also: nearly all actives have a fitted effect of over 40% in size; also: potency is read from the fitted curve at half-maximal effect)
Procedure, shortened: as §1

| Compound | activation [1] | Potency [2] | Potency [3] | Potency [4] | Potency [5] | Potency [6] | Potency [7] | Potency [8] | viability [4] | activity change, negative = inhibition [2] | activity change, negative = inhibition [3] | Potency [9] | Potency [10] | Potency [1] |
| --- | --- | --- | --- | --- | --- | --- | --- | --- | --- | --- | --- | --- | --- | --- |
| C/C=C/C(O)C1OC(=O)CC1Nc1ccc(C(=O)O)cc1 (stereo not drawn) | 5.34% | inactive | inactive |  |  |  |  |  |  |  |  |  |  |  |
| O=C(Nc1ccc(-c2ccnc(Nc3ccc(N4CCOCC4)cc3)n2)cc1)C1CCCN1 (stereo not drawn) | -5.36% | inactive | inactive | 9340 nM (active) | 16600 nM (active) | 2350 nM (active) | 5900 nM (active) | 1660 nM (active) |  |  |  |  |  |  |
| CC(=O)Nc1cccc(-n2c(=O)n(C3CC3)c(=O)c3c(Nc4ccc(I)cc4F)n(C)c(=O)c(C)c32)c1 | -5.24% and -3.57% | inactive | inactive |  |  |  |  |  | 89.5% |  |  |  |  |  |
| COc1c(OCCCN2CCOCC2)ccc2c3n(c(=NC(=O)c4cnc(N)nc4)nc12)CCN3 | 8.4% and -29.5% |  |  | 1080 nM (active) | 34 nM (active) | 85.5 nM (active) | 959 nM (active) | 42.8 nM (active) |  | -4.59% [at 11.2 µM] | 13.9% [at 11.2 µM] |  |  |  |
| COc1cc(C(=O)NC2CCN(C)CC2)c(F)cc1Nc1ncc2c(n1)N(C1CCCC1)CC(F)(F)C(=O)N2C | 17% | inactive | inactive | 93.4 nM (active) | 46.8 nM (active) | 105 nM (active) | 105 nM (active) | 105 nM (active) |  |  |  |  |  |  |
| Cc1ccccc1C(C(=O)NC1CCCCC1)N(C(=O)CNc1ccc(C#N)cc1)c1cccc(F)c1 (stereo not drawn) | 17.1% and 3.57% | inactive | inactive |  | inactive | inactive | inactive | inactive | 109% |  |  | inactive | inactive |  |
| CC(=O)NC(C)c1ccc(Oc2ccc(OC(C)C)cc2)cc1 (stereo not drawn) | 15.3% | inactive | inactive |  |  |  |  |  | 87.6% |  |  |  |  |  |
| CCN1CCN(Cc2ccc(Nc3ncc(F)c(-c4cc(F)c5nc(C)n(C(C)C)c5c4)n3)nc2)CC1 |  | inactive | inactive | 5900 nM (active) | 23500 nM (active) | 296 nM (active) | 5900 nM (active) | 662 nM (active) |  |  |  | 2950 nM (active) | 2090 nM (active) | 12 µM (active) |
| CCn1nnc2c(N3CCOCC3)nc(-c3ccc(NC(=O)Nc4ccc(C(=O)N5CCN(C)CC5)cc4)cc3)nc21 | 37.4% and 20.5% | inactive | inactive | 1860 nM (active) | 263 nM (active) | 166 nM (active) | 148 nM (active) | 186 nM (active) |  |  |  |  |  |  |
| O=C(NCc1cccc(O)c1)Nc1nc(-c2ccncc2)cs1 | 6.25% | inactive | inactive |  | 14800 nM (active) | 9340 nM (active) |  |  | 92.2% |  |  |  |  |  |
| CC(C)CC(=O)Nc1n[nH]c2c1CN(C(=O)C1CCN(C)CC1)C2(C)C |  | inactive | inactive | 10500 nM (active) | 1320 nM (active) | 372 nM (active) | 2350 nM (active) | 2350 nM (active) |  |  |  | 5900 nM (active) |  | 6.11 µM (active) and 4.78 µM (active) |
| C/C=C/C[C@@H](C)[C@@H](O)[C@H]1C(=O)N[C@@H](CC)C(=O)N(C)CC(=O)N(C)[C@@H](CC(C)C)C(=O)N[C@@H](C(C)C)C(=O)N(C)[C@@H](CC(C)C)C(=O)N[C@@H](C)C(=O)N[C@H](C)C(=O)N(C)[C@@H](CC(C)C)C(=O)N(C)[C@@H](CC(C)C)C(=O)N(C)[C@H](C(C)C)C(=O)N1C | 11.5% | inactive | inactive |  |  |  |  |  |  |  |  |  |  |  |
| Cc1ccc(NC(=O)Nc2cc(C(F)(F)F)ccc2F)cc1Nc1ccc2c(c1)NC(=O)/C2=C\c1ccc[nH]1 | -0.477% | inactive | inactive | 23500 nM (active) | 20900 nM (active) | 16600 nM (active) | 26300 nM (active) | inactive |  |  |  | 20900 nM (active) |  |  |
| CC(C)c1cc(C(C)C)c(CC(=O)NS(=O)(=O)Oc2c(C(C)C)cccc2C(C)C)c(C(C)C)c1 | 11.6% and 19% | inactive | inactive |  | 10500 nM (active) | 5250 nM (active) | 7420 nM (active) | inactive | 106% |  |  | 8330 nM (active) |  |  |
| CO[C@@H](C)Cn1c(=O)n(C)c2cnc3ccc(-c4cncc(C(C)(C)O)c4)cc3c21 | -10.7% | inactive | inactive | 934 nM (active) | 1180 nM (active) | 332 nM (active) | 372 nM (active) | 263 nM (active) |  |  |  | 235 nM (active) |  |  |
